In the library only some 27% were active in any assay of this set; here they are far more common.
CYP2C19 activ – human CYP2C19 activators, primary screen, biochemical, luminescence; Cytochrome P450 2C19 (Homo sapiens), P33261; recombinant CYP2C19, luciferin-H EGE luminescence; active compounds read high; 0 = fully inhibited enzyme, 1 = untreated enzyme; activation factor at 5 µM; 96,000 tested, under 10 active; AID 1025, 2008;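 active = activation factor of at least 2 at 5 µM in the primary screen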
CYP2C19 inh – blockers of cytochrome P450 2C19 activity – biochemical, luminescence, ADME assay, primary screen; P33261; CYP2C19 Supersomes, luciferin-H EGE luminescence, 30 min; inhibition, % at 5 µM; hit rate 21% among 96,000; AID 778, 2007;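 active = CYP2C19 inhibition above a set limit at 5 µM in the primary screen, cut at about 50% in these data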
Pyk2 oligo antag – antagonists of Pyk2 self-association, primary screen, Q293 cells, FERM NanoBiT luminescence, HTS; Protein-tyrosine kinase 2-beta (Homo sapiens), Q14289; active compounds read low; z-score (the deposit names both 25 µM and 10 µM); hit rate 0.83% among 99,000; AID 1347419, 2020;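 active = Z-score of -3 or lower, scaled per plate to the spread of control and sample wells; inactive = z-score above -3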;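 note: negative z-score means lost luminescence so less FERM oligomerization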
Target sequence (Q14289 whole entry, looked up): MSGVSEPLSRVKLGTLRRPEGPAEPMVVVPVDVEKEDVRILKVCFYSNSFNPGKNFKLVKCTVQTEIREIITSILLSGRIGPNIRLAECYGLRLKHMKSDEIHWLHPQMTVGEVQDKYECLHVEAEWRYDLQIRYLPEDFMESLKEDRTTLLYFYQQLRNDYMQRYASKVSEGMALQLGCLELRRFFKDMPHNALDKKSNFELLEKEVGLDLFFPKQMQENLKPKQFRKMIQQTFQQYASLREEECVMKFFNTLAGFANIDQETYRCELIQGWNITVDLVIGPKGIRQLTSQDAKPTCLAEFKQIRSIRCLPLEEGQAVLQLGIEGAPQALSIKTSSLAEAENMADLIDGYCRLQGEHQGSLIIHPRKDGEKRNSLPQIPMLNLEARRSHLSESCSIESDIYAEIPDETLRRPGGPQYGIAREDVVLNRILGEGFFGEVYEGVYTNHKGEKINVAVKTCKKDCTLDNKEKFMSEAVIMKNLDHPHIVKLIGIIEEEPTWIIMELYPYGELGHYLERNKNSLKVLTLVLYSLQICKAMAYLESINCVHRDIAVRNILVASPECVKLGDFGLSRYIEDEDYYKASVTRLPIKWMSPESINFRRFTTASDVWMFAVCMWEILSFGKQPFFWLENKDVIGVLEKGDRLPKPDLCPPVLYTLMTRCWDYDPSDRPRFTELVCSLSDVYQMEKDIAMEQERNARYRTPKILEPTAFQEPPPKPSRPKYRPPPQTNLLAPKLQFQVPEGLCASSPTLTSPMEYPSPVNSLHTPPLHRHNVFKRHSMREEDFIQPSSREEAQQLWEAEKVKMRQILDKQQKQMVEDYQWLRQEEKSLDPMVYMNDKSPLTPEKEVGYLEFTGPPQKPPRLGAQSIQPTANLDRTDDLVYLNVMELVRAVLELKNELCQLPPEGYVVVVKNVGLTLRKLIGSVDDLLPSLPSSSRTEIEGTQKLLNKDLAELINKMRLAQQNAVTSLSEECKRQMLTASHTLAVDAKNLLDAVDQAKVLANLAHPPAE
CYP2C9 activ – human CYP2C9 activators, primary screen, biochemical, luminescence. Cytochrome P450 2C9 (Homo sapiens), P11712. recombinant CYP2C9, luciferin-H conversion; active compounds read high; factor 1 = untreated enzyme, 0 = blocked. activation factor at 5 µM. hit rate 1.4% among 96,000. AID 1024, 2008;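 active = activation factor of 2 or more for CYP2C9 at a 5 µM dose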
Cav3 T inh – Cav3.2 calcium influx blockers – cell-based, Fluo-4 calcium fluorescence, FDSS, MLSMR library, primary screen; Voltage-dependent T-type calcium channel subunit alpha-1H (Homo sapiens), O95180; Cav3.2-expressing cells; active compounds read low; B-score at 10 µM; hit rate 4% among 100,000; AID 449739, 2010;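 active = single-dose well whose peak fluorescence ratio is a statistical outlier from its plate by either plate-standardised score or position-corrected B-score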
CYP2C9 inh – blockers of cytochrome P450 2C9 activity – biochemical, luminescence, ADME assay, primary screen; P11712; CYP2C9 Supersomes, luciferin-H conversion; inhibition, % at 5 µM; hit rate 20% among 96,000; AID 777, 2007;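 active = blocking of liver enzyme CYP2C9 beyond about 50% at 5 µM, limit read from the data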
Each line names hits and unclear results; the compound was inactive in the other large screens.

CCN1CCN(C(=O)c2ccc(Cl)c(S(=O)(=O)N3CCOCC3)c2)CC1	none
Cc1ccc2c(C(=O)CN3CCN(C4CCCCC4)CC3)c(C)[nH]c2c1	none
CCC(c1nnnn1C(C)(C)C)N1CCN(c2cc(Cl)ccc2C)CC1 (centres undefined)	Cav3 T inh -3.8, CYP2C9 inh 79
O=C(Nc1ccc(Cl)cc1)Nc1ccc(N2CCOCC2)cc1	none
COc1ccccc1/C=C/C=N/N1CCN(c2ccccn2)CC1	none
CCc1cc2ccccc2nc1SCC(=O)Nc1cc(OC)c(OC)cc1C(=O)O	none (no result: CYP2C19 activ, CYP2C19 inh, CYP2C9 activ, Cav3 T inh, CYP2C9 inh)
O=C(O)C1=C[C@H](c2ccc(Br)cc2)C[C@H](OCc2ccc(CO)cc2)O1	none (no result: CYP2C19 activ, CYP2C19 inh, Pyk2 oligo antag, CYP2C9 activ, CYP2C9 inh)
CCOC(=O)/C(=N\Nc1cc(C(F)(F)F)ccc1Cl)N(CC)CC	CYP2C19 inh 80.1
Cc1c(Cl)cccc1NC(=O)c1cccc(OC(F)F)c1	CYP2C19 inh 72
Cc1cc(N2CCCCC2)n2ncc(-c3ccccc3)c2n1	none
CC1(OC(=O)C2CCCC2)C(=O)C=C2C=C(C3CC3)OC=C2C1=O (centres undefined)	none (no result: CYP2C19 activ, CYP2C19 inh, Pyk2 oligo antag, CYP2C9 activ, CYP2C9 inh)
C=CCC1(O)C(=O)N2C(=C1C(=O)N1CCOCC1)c1ccccc1CC2(C)C (centres undefined)	none
COc1cc(C2C3C(=O)N(Cc4ccccc4)C(=O)C3ON2c2ccccc2)cc(OC)c1OC (centres undefined)	CYP2C19 inh 56.9
O=C(/C=C/c1ccccc1)NCCSc1ccc(Cl)cc1	Cav3 T inh -4.25
CCOc1cc(S(=O)(=O)Nc2ccc(Cl)cn2)ccc1F	CYP2C9 inh 96
CCOc1ccc(S(=O)(=O)Nc2ccccc2SC)c2cccnc12	CYP2C9 inh 71
COc1ccc(NC(=O)CSc2nc3ccccc3c(=O)n2-c2ccc3c(c2)OCO3)c(OC)c1	none
CCOC(=O)N1CCN(C(=O)c2cccn3c(=O)c4sccc4nc23)CC1	none
O=C(NCc1ccc(N2CCCC2=O)cc1)Nc1ccccc1	none
COc1cc2c(cc1OC)C1=C(C#N)CN(C3CCCCC3)CN1CC2	CYP2C19 inh 68, CYP2C9 inh 52 (no result: Pyk2 oligo antag)
CC1(c2nnc(-c3cccc(Cl)c3)o2)CC(c2ccccc2)=NO1 (centres undefined)	none (no result: CYP2C19 activ, CYP2C19 inh, Pyk2 oligo antag, CYP2C9 activ, CYP2C9 inh)
CC1CCN(CCCNC(=O)c2cn(C)c3ccc(S(=O)(=O)N4CCCC4)cc3c2=O)CC1	none (no result: Cav3 T inh)
CCOC(=O)c1sc(NC(=O)c2cc3c(C)nn(-c4ccccc4)c3s2)nc1C	none (no result: Pyk2 oligo antag, Cav3 T inh)
Cc1nnc(SCC(=O)Nc2nccs2)[nH]c1=O	none
N#C/C(=C1/CCCCCN1)c1nc2ccccc2s1	none (no result: Cav3 T inh)
CCCCCCOC(=O)C(C#N)c1nc2ccccc2nc1N1CCOCC1 (centres undefined)	none
CCOC(=O)c1[nH]c2ccc(F)cc2c1NC(=O)C1=COCCO1	none
Cc1ccc(N=Cc2c(O)n(C)c(=O)n(C)c2=O)nc1	none
CC(=O)CCCCn1c(=O)c2c(ncn2C)n(C)c1=O	CYP2C9 inh 51 (no result: Pyk2 oligo antag, Cav3 T inh)
Cc1ccc(CCNC(=O)C2CCN(S(=O)(=O)c3cccc4nonc34)CC2)cc1	none (no result: Cav3 T inh)
CC(=O)OC(C(=O)NCc1ccc2c(c1)OCO2)c1ccccc1Cl (centres undefined)	CYP2C19 inh 93, CYP2C9 inh 54
Cc1ccc(C2C3=C(CCCC3=O)Nc3nc(SCC(=O)NCc4ccco4)[nH]c(=O)c32)cc1 (centres undefined)	none
COCCCn1c(SCC(=O)Nc2ccc3c(c2)OCCO3)nnc1-c1ccoc1C	none
Cc1ccccc1NCc1ccccc1O	CYP2C19 inh 58.7
Cc1cccc(N2C(N)=C(C#N)C(C#N)(C#N)C2c2ccccc2)c1 (centres undefined)	CYP2C9 inh 55 (no result: Cav3 T inh)
CC(=O)Nc1ccc(NC(=O)/C(Cl)=C/c2ccccc2)cc1	none
COC(=O)/C=C1\S/C(=N/NC(=O)c2ccccc2)NC1=O	CYP2C9 inh 80.6
CC1CC(=O)Nc2ccccc2N1S(=O)(=O)c1ccc(Br)cc1 (centres undefined)	none
CCNc1nc(NCC)n2c(SCc3nc4ccccc4c(=O)[nH]3)nnc2n1	none
Cc1sc2ncnc(N3CCOCC3)c2c1C	none
CC1CCN(S(=O)(=O)c2ccc(S(=O)(=O)NCC(=O)C(C)(C)C)cc2)CC1	none
O=C(C1COc2ccccc2O1)N1CCN(c2ccccc2F)CC1 (centres undefined)	none
CCC(=O)N1c2ccc(S(=O)(=O)CCC(=O)N3CCn4c3nc3ccccc34)cc2CC1C (centres undefined)	none
C=CCn1c(CNC(=O)c2cccs2)nnc1SCC(=O)c1ccc(Br)cc1	CYP2C9 inh 61
CCOC(=O)C1CN(S(=O)(=O)c2ccccc2)c2cc(S(=O)(=O)CC)ccc2O1 (centres undefined)	none
CSc1nc2sc3c(c2c2nnnn12)CCCC3	none
CCOc1cc(C)nc(N2CCN(C3CCCCC3)CC2)n1	CYP2C19 inh 62
FC(F)(F)c1ccc(CSc2nccn2-c2ccccc2)cc1	CYP2C19 inh 82, CYP2C9 inh 88
CC1(C)CC(=O)c2cnn(-c3nc4ccccc4[nH]3)c2C1	CYP2C19 inh 80, CYP2C9 inh 56
CCOC(=O)c1c(NC(=O)CSc2nnc(-c3c[nH]c4ccccc34)n2CCOC)sc2c1CCCCC2	none (no result: CYP2C19 activ, CYP2C19 inh, Pyk2 oligo antag, CYP2C9 activ, CYP2C9 inh)
CCOCCCn1c(C)nc2c(c1=O)c1nc3ccccc3nc1n2CCC1=CCCCC1	CYP2C19 inh 73.1, CYP2C9 inh 80.5
CCCc1cc(-c2nc(N)ncc2-c2ccc3c(c2)OCCCO3)c(O)cc1OC	Pyk2 oligo antag -3.06, CYP2C9 inh 68.3
Cc1c(C(=O)N2CCOCC2)sc2nc(-c3ccccc3)cn12	none (no result: Cav3 T inh)
COc1cccc(C2CC(=O)Nc3cc(OC)c(OC)c(OC)c32)c1OC (centres undefined)	CYP2C19 inh 63
CC(CC(=O)Nc1cc([N+](=O)[O-])ccc1Cl)c1ccccc1 (centres undefined)	CYP2C19 inh 51.4
CC(=O)N=c1sc(C(C)(C)C)c(C)n1C	none
CN(CC(=O)Nc1ccc(C#N)cc1)Cc1ccc(Cl)cc1Cl	CYP2C19 inh 93.9, Cav3 T inh -4.2, CYP2C9 inh 90.2
Cc1ccc(C(=O)CSc2nc3ccccc3c(=O)[nH]2)cc1	CYP2C9 inh 75
CN(C)C(=O)NC(O)C(Cl)Cl (centres undefined)	none (no result: Pyk2 oligo antag)
Cc1cc(C)n2nc(C(=O)Nc3cccnc3)nc2n1	none
